Out of some 69,000 compounds screened, about 8,600 (12%) showed an effect of 50% or more. This is one part of a sample in which strong results are shown more often than they occur.
Each compound was assayed on Plasmodium berghei (assay: Screen against P. berghei liver stage (PbLuc), transformed with Luciferase, at 10uM). Conditions: tested at 10 uM.
Type: functional, HepG2
In the case of `Cc1ccc(CC2COc3ccccc3C2)c(N)n1` (centres undefined), the INHIBITION is reported as -6.18%.
`Brc1cnc(NCc2ccccc2N2CCOCC2)nc1` was tested, and the INHIBITION was -31.7%.
For `O=C(NCc1nncn1C1CCCCC1)C1CNCCO1` (centres undefined), the INHIBITION was 33.4%.
Work on `COc1cccc(OC)c1OCCN1C(=O)CCNC1=O` yielded an INHIBITION of 25.8%.
`O=C(CCc1cc2n(n1)CCCNC2)N1CCN(C2CCCC2)C(=O)C1` was tested, and the INHIBITION was -34.8%.
For `CN(C)C(=O)N1C[C@H]2CC[C@@H](C1)N(Cc1nnc(-c3ccco3)o1)C2`, the INHIBITION was 11.6%.
For `O=C(NCc1ccnc(OCC(F)(F)F)c1)NCC1CCCO1` (centres undefined), the INHIBITION was -20.3%.
`COCC(=O)NCCc1nc(N(C)C)ncc1-c1ccncc1` gave an INHIBITION of 14.325%.
`CCN(C(=O)CCCOc1ccccc1F)c1ccncc1` showed an INHIBITION of -26.8%.
In the case of `COCC(=O)N1CCc2c(nnn2C)C1COCCN1CCCC1` (centres undefined), the INHIBITION is reported as 29%.
Work on `COCCCN(CCOC)C(=O)Nc1ccccc1-n1cccn1` yielded an INHIBITION of 32.2%.
`Cc1occc1C(=O)N1CCc2c(CNc3ncccn3)cncc2C1` gave an INHIBITION of 4.27%.
`O=C(c1ccn(-c2ccc(F)cc2)n1)N1CCCC(n2ccnc2)C1` (centres undefined) was tested, and the INHIBITION was -17%.
`CC(c1c(F)cccc1F)N1CCN(Cc2nccn2C)CC1` (centres undefined) was tested, and the INHIBITION was 19.2%.
For `CC(CCN1CCC(n2cc(CCO)nn2)CC1)c1ccccc1` (centres undefined), the INHIBITION was 24.9%.
Work on `CC(C)Cc1nc(CN2CCN(CC(O)c3ccccc3)CC2)no1` (centres undefined) yielded an INHIBITION of 23.5%.
`Cc1cc(C2CCC2)nc(NCC(C)(C)N2CCOCC2)n1` gave an INHIBITION of 9.52%.
With `Cc1[nH]ncc1CCCNC(=O)Nc1ccccc1` the INHIBITION was 24.6%.
Compound `CCOC(=O)N1[C@@H](c2ccco2)[C@@H](C(=O)O)C[C@]12CCCCNC2=O` has an INHIBITION of -8.8%.
Compound `Cc1ccc(C(=O)N2CCO[C@H]3[C@H](OCc4ccccn4)CC[C@@H]32)o1` has an INHIBITION of -31.3%.
For `CNc1ncc(CN(C)C2CCN(C(C)C)CC2)cn1`, the INHIBITION was -52.2%.
With `c1cc(CN2CCCn3cnc(COCC4CC4)c3C2)ccn1` the INHIBITION was 18.5%.
In the case of `c1cnn(CCNCc2ccc(N3CCCCC3)cc2)c1`, the INHIBITION is reported as -10.8%.
Compound `Cc1nnc2n1CC(CNc1ncnc3ccccc13)CC2` (centres undefined) has an INHIBITION of 22%.
`CC(=O)N1CCC2(CN(CC3CCCC3)C2)C1` showed an INHIBITION of 39.5%.
`COCC(=O)N1CCO[C@]2(CCC[C@H]2COC)C1` was tested, and the INHIBITION was 62.9%.
`CC(=O)N(CCc1ccccc1)CC(=O)NC(C)(C)C#N` showed an INHIBITION of 59.7%.
With `c1cc(COC[C@@H]2CCC[C@@]23CNCCO3)ccn1` the INHIBITION was 68.2%.
`CC(C)COCC(NC(=O)c1cnccn1)c1ccco1` (centres undefined) showed an INHIBITION of -26.6%.
`Cc1csc2c(N3CCC(Cn4cc(C(C)(C)O)nn4)CC3)ncnc12` was tested, and the INHIBITION was 79.3%.
`CCNc1ncc(C(=O)N2CCOC(CCCc3ccccc3)C2)cn1` (centres undefined) showed an INHIBITION of 42.1%.
`COc1cc(S(=O)(=O)N2C[C@@H](C)[C@@](C)(O)C2)c(C)cc1C` showed an INHIBITION of 54.5%.
Work on `COCCN1CCc2cc(C(=O)NCC3CC3)c(NC(C)C)nc2CC1` yielded an INHIBITION of 51.6%.
Compound `O=C(c1nn[nH]c1Nc1cccc(Cl)c1)N1CCSCC1` has an INHIBITION of 8.38%.
Work on `COc1ccc(C(C)NCc2nnc(C)s2)cc1F` (centres undefined) yielded an INHIBITION of 39.4%.
`Cc1cc(C)c(CNC(=O)N2CCCC2c2cc(C)on2)c(=O)[nH]1` (centres undefined) showed an INHIBITION of 81.3%.
In the case of `O=C(N[C@@H]1CN(C2CCCC2)C[C@@H]2CCCO[C@@H]21)c1cnccn1`, the INHIBITION is reported as -45.5%.
In the case of `CC(C)N1CCC2(CCN(C(=O)c3cccnc3)CC2)C1`, the INHIBITION is reported as 15.4%.
`CS(=O)(=O)N1CCC2(CCN(C(=O)c3cccs3)CC2)CC1` was tested, and the INHIBITION was 32.1%.
`Cc1ncc(CN2CCOC(c3ccc(-c4cnn(C)c4)cn3)C2)s1` (centres undefined) was tested, and the INHIBITION was -6.92%.
Compound `O=C1CCC2(CCC(NCc3ccoc3)CC2)N1` (centres undefined) has an INHIBITION of 2.58%.
For `NC1(c2nc(-c3cccs3)cc(=O)[nH]2)CCCC1`, the INHIBITION was -35.8%.
For `CN(Cc1nc2ccsc2c(=O)[nH]1)C[C@@H]1CCCN2CCCC[C@H]12`, the INHIBITION was 68.4%.
Compound `COc1ccc(OC2CCN(c3ccncc3)CC2)cc1` has an INHIBITION of 55.1%.
`CCn1ccnc1CN1CCN(C(C)C(=O)NCC(F)(F)F)CC1` (centres undefined) was tested, and the INHIBITION was 19.7%.
Compound `O=C(C1CCN(Cc2nc(-c3ccco3)no2)CC1)N1CCCC1` has an INHIBITION of 25.1%.
For `Cc1cn(CC(=O)Nc2cc(C(C)C)nn2C)cn1`, the INHIBITION was -0.273%.
With `CCS(=O)(=O)N1CCN(C(C)(C)CO)CC1` the INHIBITION was 11%.
In the case of `CCN(CC)S(=O)(=O)N1CCc2nc(C3CCNCC3)ncc2C1`, the INHIBITION is reported as 32.3%.
Work on `COc1cccc(CCC(=O)N2CCN(Cc3noc(C)n3)CC2)c1` yielded an INHIBITION of -30.7%.
In the case of `CC(C)n1cnnc1CNC(=O)c1cnn(-c2ccccc2)c1`, the INHIBITION is reported as -20.3%.
`CC(C1CCN(Cc2ccc(OC(F)F)cc2)CC1)N1CCOCC1` (centres undefined) was tested, and the INHIBITION was 33.7%.
`Fc1ccccc1OCCc1cc(C2CNCCO2)n[nH]1` (centres undefined) gave an INHIBITION of 32.8%.
In the case of `Cc1ccc(CN2CC(C(=O)Nc3ccccc3)C3(CCOCC3)C2)s1` (centres undefined), the INHIBITION is reported as 45.8%.

Reference: ChEMBL document CHEMBL4513216, “Probing the Open Global Health Chemical Diversity Library for Multistage-Active Starting Points for Next-Generation Antimalarials” (ACS Infect Dis, 2020)
